About 83,000 compounds went through this panel and 20% of them were active in at least one assay; those are over-represented in the sample as a whole.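 Plates (96-well) were seeded with cells, treated with compound at one concentration, and incubated for 48 hours before percent growth was determined.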 Calls of active or inactive are those of the source. Rule for the calls: active = growth percent below 10; inactive = the rest.
Assays:
Assay in all cases: NCI-60 one-dose screen, 48 h (100 = growth as untreated, 0 = no growth, -100 = all killed)
Details in all cases: 10 µM unless noted
SK-MEL-2 melanoma = tested on: SK-MEL-2 melanoma
SN12C renal = tested on: SN12C renal
UO-31 renal = tested on: UO-31 renal
TK-10 renal = tested on: TK-10 renal
ACHN renal = tested on: ACHN renal
CAKI-1 renal = tested on: CAKI-1 renal
A498 renal = tested on: A498 renal
HL-60(TB) leukemia = tested on: HL-60(TB) leukemia
CCRF-CEM leukemia = tested on: CCRF-CEM leukemia
MOLT-4 leukemia = tested on: MOLT-4 leukemia
SR leukemia = tested on: SR leukemia
RPMI-8226 leukemia = tested on: RPMI-8226 leukemia
OVCAR-8 ovarian = tested on: OVCAR-8 ovarian
OVCAR-5 ovarian = tested on: OVCAR-5 ovarian
OVCAR-4 ovarian = tested on: OVCAR-4 ovarian
SK-OV-3 ovarian = tested on: SK-OV-3 ovarian
IGROV1 ovarian = tested on: IGROV1 ovarian
HS 578T breast = tested on: HS 578T breast
EKVX NSCLC = tested on: EKVX NSCLC
OVCAR-3 ovarian = tested on: OVCAR-3 ovarian

Measured: growth

O=[N+]([O-])c1cc(Br)c(O)c(Br)c1
inactive: SK-MEL-2 melanoma 108% | SN12C renal 106% | UO-31 renal 87.5% | TK-10 renal 100% | ACHN renal 118% | CAKI-1 renal 108% | A498 renal 70.1% | HL-60(TB) leukemia 119% | CCRF-CEM leukemia 100% | MOLT-4 leukemia 107% | SR leukemia 102% | RPMI-8226 leukemia 98.9% | OVCAR-8 ovarian 99.1% | OVCAR-5 ovarian 115% | OVCAR-4 ovarian 122% | SK-OV-3 ovarian 103% | IGROV1 ovarian 111% | HS 578T breast 109%

CCN1C(=O)NC(=O)C(C)(N2C(=O)c3c(F)c(F)c(F)c(F)c3C2=O)C1=O (stereo not drawn)
inactive: SK-MEL-2 melanoma 16.8% | EKVX NSCLC 104% | SN12C renal 33.6% | UO-31 renal 25.1% | TK-10 renal 34.5% | A498 renal 99.2% | OVCAR-5 ovarian 42.7% | SK-OV-3 ovarian 96.9% | HS 578T breast 12.1%
active: ACHN renal -57.7% | CAKI-1 renal -46.7% | MOLT-4 leukemia -51.3% | SR leukemia -64.6% | RPMI-8226 leukemia 2.56% | OVCAR-8 ovarian 3.31% | OVCAR-4 ovarian 1.91% | OVCAR-3 ovarian -89.9%

COC12CC3C4=CCOC5CC(=O)N6c7ccccc7C1(CCN2C4)C6C53 (stereo not drawn)
inactive: SK-MEL-2 melanoma 108% | EKVX NSCLC 117% | SN12C renal 119% | UO-31 renal 92.7% | TK-10 renal 100% | ACHN renal 113% | CAKI-1 renal 102% | A498 renal 94.6% | CCRF-CEM leukemia 99.7% | RPMI-8226 leukemia 104% | OVCAR-8 ovarian 91.8% | OVCAR-5 ovarian 121% | OVCAR-4 ovarian 97.5% | SK-OV-3 ovarian 107% | IGROV1 ovarian 108% | OVCAR-3 ovarian 117% | HS 578T breast 117%

CC1=CC(=O)CCC12CCOC2=O (stereo not drawn)
inactive: SK-MEL-2 melanoma 125% | EKVX NSCLC 91.4% | SN12C renal 95.2% | TK-10 renal 92% | ACHN renal 101% | CAKI-1 renal 91.3% | A498 renal 91.7% | HL-60(TB) leukemia 86.5% | CCRF-CEM leukemia 82.4% | RPMI-8226 leukemia 88.3% | OVCAR-8 ovarian 100% | OVCAR-5 ovarian 96.7% | OVCAR-4 ovarian 93.8% | SK-OV-3 ovarian 101% | OVCAR-3 ovarian 106% | HS 578T breast 88.4%

Oc1ccccc1C=NCCN=Cc1ccccc1O
inactive: SK-MEL-2 melanoma 106% | SN12C renal 102% | UO-31 renal 92.3% | TK-10 renal 104% | ACHN renal 103% | CAKI-1 renal 102% | A498 renal 77.9% | HL-60(TB) leukemia 115% | MOLT-4 leukemia 106% | SR leukemia 98.5% | RPMI-8226 leukemia 95.1% | OVCAR-8 ovarian 110% | OVCAR-5 ovarian 104% | OVCAR-4 ovarian 109% | SK-OV-3 ovarian 102% | OVCAR-3 ovarian 102% | HS 578T breast 106%

COC[C@H]1OC(=O)c2coc3c2[C@@]1(C)C1=C(C3=O)[C@@H]2CCC(=O)[C@@]2(C)C[C@H]1OC(C)=O
inactive: SK-MEL-2 melanoma 17.3% | EKVX NSCLC 42.1% | SN12C renal 43.3% | UO-31 renal 31.4% | TK-10 renal 38.8% | ACHN renal 42.2% | CAKI-1 renal 32.2% | HL-60(TB) leukemia 25.8% | CCRF-CEM leukemia 46.6% | MOLT-4 leukemia 42.2% | SR leukemia 12.1% | RPMI-8226 leukemia 58.8% | OVCAR-4 ovarian 53.2% | SK-OV-3 ovarian 39.9% | OVCAR-3 ovarian 41.7%
active: OVCAR-5 ovarian -41.3% | IGROV1 ovarian -28%

NC(N)=NC(N)=Nc1ccc(Cl)cc1
inactive: SK-MEL-2 melanoma 111% | EKVX NSCLC 93% | SN12C renal 103% | UO-31 renal 95.2% | TK-10 renal 115% | ACHN renal 93.9% | HL-60(TB) leukemia 48.4% | CCRF-CEM leukemia 89.7% | MOLT-4 leukemia 93.3% | SR leukemia 94.9% | RPMI-8226 leukemia 94.2% | OVCAR-8 ovarian 121% | OVCAR-5 ovarian 92.1% | SK-OV-3 ovarian 110% | IGROV1 ovarian 116% | OVCAR-3 ovarian 105%

CNC(=O)CCl
inactive: SK-MEL-2 melanoma 101% | SN12C renal 96.9% | UO-31 renal 96.5% | TK-10 renal 99.9% | ACHN renal 114% | CAKI-1 renal 94.9% | A498 renal 92.1% | HL-60(TB) leukemia 119% | CCRF-CEM leukemia 94% | MOLT-4 leukemia 118% | SR leukemia 109% | RPMI-8226 leukemia 106% | OVCAR-8 ovarian 105% | OVCAR-5 ovarian 107% | OVCAR-4 ovarian 101% | SK-OV-3 ovarian 102% | IGROV1 ovarian 107% | OVCAR-3 ovarian 113% | HS 578T breast 104%

O=S(=O)(F)c1cccc(Cl)c1C[P+](c1ccccc1)(c1ccccc1)c1ccccc1
inactive: SK-MEL-2 melanoma 97.1% | SN12C renal 102% | UO-31 renal 88.3% | TK-10 renal 116% | ACHN renal 97.7% | CAKI-1 renal 94.4% | A498 renal 122% | HL-60(TB) leukemia 98.9% | CCRF-CEM leukemia 86.7% | SR leukemia 95.3% | RPMI-8226 leukemia 74.1% | OVCAR-8 ovarian 84.3% | OVCAR-5 ovarian 94.8% | OVCAR-4 ovarian 90.2% | SK-OV-3 ovarian 89.2% | OVCAR-3 ovarian 96.5% | HS 578T breast 103%

C[C@]12CC[C@@H](OC(=O)N(CCCl)N=O)C[C@@H]1CC[C@@H]1[C@@H]2CC[C@]2(C)C(=O)CC[C@@H]12
inactive: SK-MEL-2 melanoma 37.8% | EKVX NSCLC 59.8% | SN12C renal 43% | UO-31 renal 49.9% | TK-10 renal 81.8% | ACHN renal 21.7% | CAKI-1 renal 20.7% | CCRF-CEM leukemia 26.6% | RPMI-8226 leukemia 21.7% | OVCAR-8 ovarian 58.1% | OVCAR-5 ovarian 114% | SK-OV-3 ovarian 21.2% | OVCAR-3 ovarian 64.1% | HS 578T breast 81.6%
active: A498 renal -10.1% | IGROV1 ovarian -13.9%

CC(=O)C(N)Cc1ccccc1 (stereo not drawn)
inactive: SK-MEL-2 melanoma 107% | EKVX NSCLC 100% | SN12C renal 95.7% | UO-31 renal 96.3% | ACHN renal 99.7% | CAKI-1 renal 96.2% | MOLT-4 leukemia 101% | SR leukemia 93.7% | RPMI-8226 leukemia 79.6% | OVCAR-8 ovarian 91.8% | OVCAR-5 ovarian 105% | SK-OV-3 ovarian 83.1% | IGROV1 ovarian 107% | OVCAR-3 ovarian 114%

CC1(C)N=C(N)N=C(N)N1c1ccc(CCC(=O)Nc2ccc(S(=O)(=O)F)cc2)cc1
inactive: SK-MEL-2 melanoma 50.4% | SN12C renal 33.4% | UO-31 renal 82.3% | TK-10 renal 24.3% | ACHN renal 64.5% | CAKI-1 renal 28.8% | A498 renal 60.3% | HL-60(TB) leukemia 18.8% | MOLT-4 leukemia 26.1% | SR leukemia 15.7% | RPMI-8226 leukemia 34.4% | OVCAR-8 ovarian 36.7% | OVCAR-5 ovarian 34% | SK-OV-3 ovarian 67.8% | IGROV1 ovarian 25.8% | OVCAR-3 ovarian 96.7% | HS 578T breast 82%

COc1ccc2c(c1)C1(C)CCN(C)CC(C1)C2O (stereo not drawn)
inactive: SK-MEL-2 melanoma 105% | SN12C renal 99.3% | UO-31 renal 86.9% | TK-10 renal 95% | ACHN renal 104% | CAKI-1 renal 119% | A498 renal 99.5% | HL-60(TB) leukemia 89.1% | CCRF-CEM leukemia 94.3% | MOLT-4 leukemia 94.1% | SR leukemia 94.2% | RPMI-8226 leukemia 98.7% | OVCAR-8 ovarian 101% | OVCAR-5 ovarian 99.3% | OVCAR-4 ovarian 103% | SK-OV-3 ovarian 107% | IGROV1 ovarian 86.9% | OVCAR-3 ovarian 109% | HS 578T breast 116%

CCCC[C@H]1C(=O)O[C@H](C)[C@H](NC(=O)c2cccc(NC=O)c2O)C(=O)O[C@@H](C)[C@@H]1OC(=O)CC(C)C
inactive: SK-MEL-2 melanoma 93.4% | EKVX NSCLC 57.7% | SN12C renal 59.6% | UO-31 renal 57.3% | TK-10 renal 49.8% | ACHN renal 56.6% | CAKI-1 renal 34.5% | HL-60(TB) leukemia 37% | CCRF-CEM leukemia 28.7% | MOLT-4 leukemia 31.1% | SR leukemia 49.4% | RPMI-8226 leukemia 18.2% | OVCAR-4 ovarian 40.9% | SK-OV-3 ovarian 68% | IGROV1 ovarian 55.6% | OVCAR-3 ovarian 43.4%
active: OVCAR-5 ovarian -27.7% | HS 578T breast -18.5%

COC(=O)C1=CO[C@@H](C)[C@@H]2CN3CCc4c([nH]c5cc(OC)ccc45)[C@@H]3C[C@H]12
inactive: SK-MEL-2 melanoma 100% | EKVX NSCLC 97.5% | SN12C renal 87.8% | TK-10 renal 101% | ACHN renal 94.8% | CAKI-1 renal 89.8% | A498 renal 68.6% | HL-60(TB) leukemia 87.1% | CCRF-CEM leukemia 106% | MOLT-4 leukemia 94.8% | SR leukemia 92.7% | RPMI-8226 leukemia 94.3% | OVCAR-8 ovarian 95.9% | OVCAR-5 ovarian 95.6% | OVCAR-4 ovarian 107% | SK-OV-3 ovarian 100% | OVCAR-3 ovarian 100% | HS 578T breast 94.5%

NC(=O)Oc1cc(OC(N)=O)cc(N(CCCl)CCCl)c1
inactive: SK-MEL-2 melanoma 93.2% | SN12C renal 37.5% | UO-31 renal 34.5% | TK-10 renal 103% | ACHN renal 15.7% | A498 renal 77.6% | HL-60(TB) leukemia 15.1% | RPMI-8226 leukemia 59.7% | OVCAR-8 ovarian 28.5% | OVCAR-5 ovarian 91.3% | OVCAR-4 ovarian 74.7% | SK-OV-3 ovarian 76% | IGROV1 ovarian 91.2% | OVCAR-3 ovarian 82.8% | HS 578T breast 107%
active: CAKI-1 renal -24.7% | SR leukemia -17.1%

N#CCCc1ccccc1
inactive: SK-MEL-2 melanoma 121% | EKVX NSCLC 103% | SN12C renal 103% | UO-31 renal 85% | TK-10 renal 113% | ACHN renal 98.4% | CAKI-1 renal 98.2% | HL-60(TB) leukemia 103% | CCRF-CEM leukemia 96.2% | SR leukemia 91.8% | RPMI-8226 leukemia 111% | OVCAR-8 ovarian 107% | OVCAR-5 ovarian 98% | OVCAR-4 ovarian 110% | SK-OV-3 ovarian 111% | IGROV1 ovarian 103% | OVCAR-3 ovarian 119% | HS 578T breast 118%

c1ccc2c(c1)sc1ccccc12
inactive: SK-MEL-2 melanoma 113% | EKVX NSCLC 93.6% | SN12C renal 98.4% | UO-31 renal 79.2% | ACHN renal 89.6% | CAKI-1 renal 84.4% | A498 renal 113% | CCRF-CEM leukemia 103% | SR leukemia 105% | RPMI-8226 leukemia 103% | OVCAR-8 ovarian 101% | OVCAR-5 ovarian 95.7% | OVCAR-4 ovarian 105% | SK-OV-3 ovarian 104% | IGROV1 ovarian 98.2% | OVCAR-3 ovarian 116% | HS 578T breast 104%

— PubChem BioAssay (NCI)
